Data as given in PubChem BioAssay (NCI).
Compounds without any hit were thinned out: in the full panel of roughly 83,000, 20% have a hit.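 Method: cells in 96-well plates; compound added at one concentration; 48 h incubation; percent growth measured; values under 10 scored active.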 Unmarked numbers belong to inactive results. Activity calls are given as the source filed them.

System: SW-620 colon
Assay: NCI-60 one-dose screen, 48 h (100 = growth as untreated, 0 = no growth, -100 = all killed)
Conditions: 10 µM unless noted
Method: Growth inhibition of the SW-620 human tumor cell line is measured as a screen for anti-cancer activity. Cells are grown in 96 well plates and exposed to the test compound for 48 hours. Compounds are tested at a single concentration, which is 10^-5 M for most compounds. The reported endpoint is percent growth (GI% or GIPRCNT), where numbers from 0 - 100% represent growth inhibition, and numbers from -100% - 0 represent cell death. For example, a value of 40 represents 60% growth inhibition. A value of 0 means no net growth occurred over the course of the experiment. A value of -40 indicates 40% of cells at the beginning of the experiment died by the end of the experiment. A value of -100 means all cells are dead at the end of the experiment.
NCI-60 Human Tumor Cell Lines Screen was performed using the standard one-dose NCI protocol, which is described in more detail at https://dtp.cancer.gov/discovery_development/nci-60/default.htm.
Compounds with GIPRCNT values below 10 were considered active. Activity score was based on GIPRCNT using the following formula: […]
Score is 0 for GIPRCNT values of 100 or above, 50 for GIPRCNT values of 0, and 100 for GIPRCNT values of -100.

Point of comparison: `O=C1Nc2ccccc2/C1=C/c1ccc(CO)n1-c1ccc(Cl)cc1`, growth 32.4%. Against it:
- CNC(=O)c1cc(-c2ccc(NS(=O)(=O)c3ccc(C)cc3)cc2)nc2cccnc12 — higher, 107%
- COc1ccc(-n2c(SCc3nnc(NC(=O)c4ccc(Br)cc4)s3)nc3cc(OC)c(OC)cc3c2=O)cc1 — higher, 95.7%
- CCCn1cnc2c(c1=N)C(c1ccc(OC)cc1)c1sc3c(CC)cccc3c1O2 (stereo not given) — lower, 28.4%
- O=C(CSc1nnc(-c2ccc3nc(-c4ccccc4)[nH]c3c2)o1)Nc1ccc(C(=O)/C=C/c2ccccc2)cc1 — higher, 116%
- CCNC(=O)N1CCc2cc(OC)c(OCCc3ccc(OC)cc3)cc2C1c1ccc([N+](=O)[O-])cc1C (stereo not given) — lower, 23.8%
- CC1(C)[C@@H](O)CC[C@]2(C)[C@H]3CC[C@@H]4[C@H]5[C@H](C(=O)/C=C\c6ccncc6)CC[C@]5(O)CC[C@@]4(C)[C@]3(C)CC[C@@H]12 — lower, 26.5%
- CC(=O)c1cc(C(=O)c2ccc(Br)cc2)n2cc(C)cc(C)c12 — higher, 103%
- O=C(NNc1nc2cc(F)c(F)cc2n2c(CN3CC4CNCC4C3)ccc12)c1cnccn1 (stereo not given) — lower, 23.7%
- O=C(CN1CCN(c2cc(=O)n(-c3ccccc3)c3ccccc23)CC1)Nc1ccc(F)cc1 — higher, 91.6%
- Cc1nc(-c2ccccc2O)ccc1C(=O)N=Nc1c(O)[nH]c2ccc(Br)cc12 — higher, 95.9%
- Cc1cc(S(=O)(=O)N(C)C)cc(NCC(=O)NC(=O)NCC(C)C)c1C — higher, 98.4%
- CCNC(=O)N1CCc2cc(OC)c(OCCc3ccc(OC)nc3)cc2C1c1ccc(OC)cc1C (stereo not given) — lower, 16%
- CS(=O)(=O)Nc1cc(-c2ccc3ncc(C#N)c(N[C@H](CO)c4ccccc4)c3c2)cnc1Cl — lower, 26.6%
- CC(=O)C1=C(C)NC(NNC(N)=S)=NC1c1ccccc1 (stereo not given) — higher, 96.8%
- CN1CCC(n2cc(Nc3ncc4c(=O)n(-c5c(Cl)cccc5Cl)cc(Br)c4n3)cn2)CC1 — lower, 20.5%
- O=C(O)c1cn(C2CC2)c2cc(N3CCN(C(=O)CN4C(=O)CSC4=O)CC3)c(F)cc2c1=O — higher, 100%
- Cc1ccc(-c2cc3nc(C(Cl)Cl)nc(C)n3n2)cc1 — higher, 107%
- COC(=O)C(Cc1ccccc1)Nc1nc(NC(Cc2ccccc2)C(=O)OC)nc(N2CCOCC2)n1 (stereo not given) — higher, 112%
- CCn1c(SCC(=O)Nc2cccc(C(=O)/C=C/c3ccccc3Cl)c2)nc2ccccc2c1=O — higher, 72.8%
- O=C1/C(=C/C=C/c2ccco2)SC(=S)N1C1CCCCC1 — higher, 92.2%
- COC(=O)c1[nH]nc2c1C1(C(=O)N(C)c3ccccc31)C(C#N)=C(N)O2 (stereo not given) — higher, 93%
- CNC(=O)c1cc(-c2ccc(NC(=S)Nc3cc(C(F)(F)F)cc(C(F)(F)F)c3)cc2)nc2cccnc12 — higher, 98.1%
- N#Cc1c(-c2cccs2)cc(-c2cnccn2)nc1SCC(=O)Nc1ccc(Br)cc1 — higher, 77.3%
- Brc1ccccc1/C=N/Nc1nc(N/N=C/c2ccccc2Br)nc(N2CCOCC2)n1 — higher, 96.7%
- COc1ccc(NC(=O)Nc2ccc3c(ccn3C(=O)c3cccc(F)c3)c2)cc1 — higher, 60.2%
- Nc1ncc(-c2ccc(NS(=O)(=O)c3ccc(Cl)c(Cl)c3)cc2)[nH]1 — higher, 91.3%
- Cc1ccc(S(=O)(=O)NCCNc2nc(Nc3ccc(N4CCN(C)CC4)cc3)nc3ccsc23)cc1 — higher, 103%
- COc1cc(-c2nnc(SCc3ccc(O)c4ncccc34)n2-c2ccccc2)cc(OC)c1OC — lower, 10.3%

For `Cn1ccnc1C(=O)/C=C/c1ccc(CNC(=O)c2ccc(S(F)(F)(F)(F)F)cc2)cc1`, the growth was 9.31% (active).
In the case of `CCOc1ccccc1NC1=C(Cl)C(=O)c2nc(C)ccc2C1=O`, the growth is reported as -66.7% (active).
With `N#Cc1c(NC(=O)c2cccc(C(F)(F)F)c2F)sc2c1CCC(=O)C2` the growth was 0.65% (active).
In the case of `NC(N)=Nc1ccc(Oc2cccc(Nc3ccc(Br)c(C(F)(F)F)c3)c2)cn1`, the growth is reported as -79% (active).
With `Nc1nc(-c2cccc([N+](=O)[O-])c2)c(N=Nc2ccc(Br)cc2)s1` the growth was -34.5% (active).
With `Cn1ccnc1C(=O)/C=C/c1ccc(CNC(=O)c2ccc(F)cc2)cc1` the growth was 9.37% (active).
For `NC(N)=Nc1ccc(Nc2cccc(Nc3ccc(Cl)c(C(F)(F)F)c3)c2)cn1`, the growth was 5.81% (active).
In the case of `CCN(CC)c1ccc2c(c1)Oc1nc(N)c(C#N)c(N)c1C2Sc1ccc(F)cc1` (stereo not given), the growth is reported as -80.2% (active).
In the case of `C=CCn1c(SCC(=O)Nc2ccc(C(=O)/C=C/c3cc(OC)c(OC)c(OC)c3)cc2)nnc1-c1c[nH]c2ccccc12`, the growth is reported as -0.994% (active).
`CCc1nn2c(C)cc(C)nc2c1Cc1ccc(/C=C/CN2CCN(CCOCCOCCN3CCN(C/C=C/c4ccc(Cc5c(CC)nn6c(C)cc(C)nc56)cc4)CC3)CC2)cc1` was tested, and the growth was -50.4% (active).
With `CCNC(=O)Oc1ccc(/C(=C(/C)c2ccccc2)c2ccc(OCCN3CCCCCC3)cc2)cc1` the growth was -42.9% (active).
